According to ChEMBL document CHEMBL3988442, “University of Dundee, Small-Polar-MMV Screening Library” (2021):
Out of some 48,000 compounds screened, about 13,000 (27%) showed an effect of 50% or more. Some of the results follow.

test system: Wolbachia pipientis; assay: Anti-Wolbachia Cell-Based Screen; type: functional; set-up: scale not given: in the data most compounds retested in dose-response had high values; conditions: 5 µM

SMILES | Percent Effect [%]
COCC(O)CN1CCC(NC(=O)c2cccc(C)c2)CC1 (stereo unspecified) | -8.408
COCc1ccccc1NC(=O)NC(C)c1ccc(C)o1 (stereo unspecified) | -2.277
OCCNc1cc(-c2ccccc2)ncn1 | 107.4
CC1CCCCN1C(=O)c1nc2c(n1C(C)C)CCN(C(=O)C1CC1)C2 (stereo unspecified) | -21.18
CN(C1CCCCC1)S(=O)(=O)N1CCN(Cc2ccco2)CC1 | 20.54
O=C(CCCc1ccccn1)N1CCC(n2cccc2)CC1 | 17.05
CC(C)c1noc(CN2CCOCC2C)n1 (stereo unspecified) | 107.7
C[C@H]1C[C@H]2CN(C(=O)C3=CCCCC3)CC[C@H]2O1 | -8.819
CC(C)n1ncc2c1NC(=O)C(C#N)C21CCCC1 (stereo unspecified) | 15.91
CN(Cc1cscn1)C1CCN(C(=O)OC(C)(C)C)CC1 | -0.6066
Cc1ccccc1C1(CNC(=O)NC(C)c2nncn2C)CC1 (stereo unspecified) | 118.5
CC(C)(C)Cc1nnc(NCc2ccsc2)o1 | -6.79
Cc1nn(C)cc1CCC(=O)N1CCCC(n2cncn2)C1 (stereo unspecified) | -0.08809
COc1ccc(N2CCN(C(=O)COc3nccc(C)n3)CC2)cc1 | 79.4
O=C(O)C(F)(F)F.O=C1[C@@H]2CN(C3CCOCC3)C[C@H]2CCN1CC1CC1 | -15.82
CC(NC1CCN(C(=O)C2CCCCC2)CC1)c1nccs1 (stereo unspecified) | -8.519
Cc1cc(CC(=O)NCC(O)COc2ccc(F)c(F)c2)no1 (stereo unspecified) | -5.317
CCOc1cc(/C=C/c2ncc(C(=O)O)s2)cc(Cl)c1OC | 3.266
CCN1CC2(CC1=O)CN(C(=O)NC)CCN(S(C)(=O)=O)C2 (stereo unspecified) | 1.458

SMILES | Percent Effect [%]
COCCN1CCC(CNC(=O)C2(c3cccc(Cl)c3)CC2)C1 (stereo unspecified) | 119
CC(=O)Nc1ccc2nc(-c3nccn3C[C@@H]3CCCO3)ccc2c1 | -0.02427
COc1c(C2CCCN2C(=O)c2cccnc2N(C)C)c(C)nn1C (stereo unspecified) | 107.7
CCN(CC)C1CCN(C(=O)NCc2c(C)noc2C)CC1 | -4.062
O=S(=O)(NCC1(O)CCOc2ccccc21)c1ccc(Br)s1 (stereo unspecified) | -8.06
O=C(CCOc1cccc(F)c1)N1CCCC(n2cncn2)C1 (stereo unspecified) | -0.888
O=C(CCC1CCCCC1)NS(=O)(=O)CC1CC1 | -8.916
CC(C)NC(=O)N1CCC2(CC1)CN(C(=O)NC(C)C)CCO2 | 117
Cc1ccc(N2CCCc3sc(C(=O)NCC4CCCO4)nc32)nn1 (stereo unspecified) | 101.4
COCCN(C/C=C/c1ccccc1)Cc1ccccn1 | -3.939
CCc1nc2c(NCC3COc4c(cccc4OC)C3)ncnc2o1 (stereo unspecified) | -3.271
CC(C)N1CCC(Nc2ccn(CCC#N)n2)C1=O (stereo unspecified) | 1.087
CN(C)S(=O)(=O)N1CC[C@]2(O)CCN(CCCc3cccnc3)C[C@@H]2C1 | 99.63
Cc1[nH]ncc1CCCNC(=O)Nc1ccc2c(c1)OC1(CCCC1)O2 | -12.99
CNC(=O)[C@@H](C1CCCCC1)N1CCC[C@H]1C(=O)NC1CC1 | 10.77
Cc1nc(C)n(CC2CN(c3ncccc3C#N)CCO2)n1 (stereo unspecified) | 109.9
CC(C)CN1CCC(N2CCC(C(=O)N(C)C)CC2)CC1.O=C(O)C(F)(F)F.O=C(O)C(F)(F)F | 126.3
CC(=O)N1CCC2(CCCN(Cc3ccc(Cl)c(C(F)(F)F)c3)C2)C1 (stereo unspecified) | 5.734
CN(C)CCCN1CC2(CCN(C(=O)C3(C)CCCCO3)CC2)OC1=O (stereo unspecified) | 3.267

SMILES | Percent Effect [%]
COc1c(CNCc2ccc(C(=O)N3CCCC3)cc2)c(C)nn1C.Cl | 173.2
CC(=O)c1c(C)nn(CC(=O)Nc2ccc(Br)cc2)c1C | -0.7117
COCC1N(C(=O)N2CCOCC2)[C@H]2CC[C@]1(O)CC2 (stereo partly specified) | 110.4
O=C(c1ccoc1)N1CCc2ncc(Cn3cccn3)n2CC1 | 85.84
COc1ccc2c(c1)CCCN2C(=O)CN1CCOC(CN(C)C)C1 (stereo unspecified) | 3.019
CS(=O)(=O)NCC1OCCc2cn(CC3CC3)nc21 (stereo unspecified) | -2.199
CCN1CC2(CC1=O)CN(C(=O)COC)CCN(S(C)(=O)=O)C2 (stereo unspecified) | -10.66
CCOCCN1CCN(Cc2cccc(C(=O)N(C)C)c2)CC1 | -1.534
CC(C)c1nc2n(n1)CC(Nc1ncnc3c1CCC3)CC2 (stereo unspecified) | -10.8
CN1CCN(Cc2noc(-c3cc(-c4ccccc4F)n[nH]3)n2)CC1 | -9.744
CN(Cc1ccccc1)C1(C(=O)NC(C)(C)CO)Cc2ccccc2C1 | 8.937
COCC1CCN(S(=O)(=O)N2C[C@@H](C)[C@@](C)(O)C2)CC1 | 1.126
FC(F)(F)C1CN(Cc2cccc(-c3ccccn3)c2)CCO1 (stereo unspecified) | 75.31
Cc1c(C(=O)NCC(C)(C)S(C)(=O)=O)cccc1-c1ccccn1 | 90.41
CCNc1ncc(C(=O)NCCc2ccc(C)c(C)c2)cn1 | -6.077
CCOC(=O)CC1CCCCN1C(=O)c1cc(C)oc1C (stereo unspecified) | 1.644
O=C(O)C(F)(F)F.O=C1CCC2(CCCN(Cc3ccccc3F)C2)N1CC1CC1 (stereo unspecified) | -58.45
O=C(O)C(F)(F)F.O=C([C@H]1CC[C@@H]2[C@@H](CCN2C2CCCC2)O1)N1CCOCC1 | 125.5
